Hits are enriched below; roughly 27% of the tested compounds scored in any of these assays.
sEH activator – activators of human soluble epoxide hydrolase; P34913; purified human sEH enzymatic activity, activator screen; activation, % at 2 µM; actives 0.04% (n = 91,000); AID 717; in the data active = activation above about 37%
CYP2C19 inhib – inhibitors of human CYP2C19; CYP2C19 Supersomes, luciferin-H EGE luminescence, 30 min; actives 21% (n = 96,000); inhibition, % at 5 µM; P33261; AID 778;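 active = CYP2C19 inhibition above a set limit at 5 µM in the primary screen, cut at about 50% in these data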;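 also: plate controls were negative control wells for no effect and 2.5 mM tranylcypromine positive control for full effect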
Target sequence (P33261 whole entry, looked up): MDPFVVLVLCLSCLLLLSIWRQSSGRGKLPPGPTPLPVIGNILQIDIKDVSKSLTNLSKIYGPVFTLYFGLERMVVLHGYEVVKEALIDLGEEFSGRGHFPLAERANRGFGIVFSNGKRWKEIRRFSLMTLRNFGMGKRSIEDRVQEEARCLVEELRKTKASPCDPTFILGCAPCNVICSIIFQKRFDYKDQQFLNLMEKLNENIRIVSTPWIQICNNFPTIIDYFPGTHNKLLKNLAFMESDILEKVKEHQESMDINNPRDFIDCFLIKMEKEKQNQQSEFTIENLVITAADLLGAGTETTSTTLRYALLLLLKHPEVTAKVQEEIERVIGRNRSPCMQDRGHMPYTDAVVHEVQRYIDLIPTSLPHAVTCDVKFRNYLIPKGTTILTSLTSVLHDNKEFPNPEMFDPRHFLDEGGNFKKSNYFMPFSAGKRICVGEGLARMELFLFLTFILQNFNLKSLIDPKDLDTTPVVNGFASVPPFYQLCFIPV
CYP2C19 act – activators of human cytochrome P450 2C19. recombinant CYP2C19, luciferin-H EGE luminescence; active compounds read high; 0 = fully inhibited enzyme, 1 = untreated enzyme. activation factor at 5 µM. 96,000 tested, under 10 active. AID 1025;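 active = activation factor of at least 2 at 5 µM in the primary screen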;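 also: 0 = wells with 2.5 mM tranylcypromine and 1 = vehicle-only wells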
CYP2C9 inhib – inhibitors of human CYP2C9; P11712; CYP2C9 Supersomes, luciferin-H conversion, luminescence; AID 777; actives 20% (n = 96,000); inhibition, % at 5 µM;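 active = blocking of liver enzyme CYP2C9 beyond about 50% at 5 µM, limit read from the data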
CYP2C9 activ – activators of human CYP2C9 | recombinant CYP2C9, luciferin-H conversion, luminescence; active compounds read high; factor 1 = untreated enzyme, 0 = blocked | P11712 | AID 1024 | actives 1.4% (n = 96,000) | activation factor at 5 µM;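 active = activation factor of 2 or more for CYP2C9 at a 5 µM dose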;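 also: 0 = sulfaphenazole-blocked wells and 1 = vehicle-only wells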
sEH inhibitor – soluble epoxide hydrolase (human) inhibition; inhibition, % at 2 µM; actives 0.34% (n = 91,000); recombinant human sEH enzymatic activity assay; AID 707; in the data active = inhibition above about 80%
The depositor's hits bear a star; nt = no result given.

SMILES | sEH activator | CYP2C19 inhib | CYP2C19 act | CYP2C9 inhib | CYP2C9 activ | sEH inhibitor
Cc1ccc(-c2nnc3n2CCCCC3)cc1 | -3 | -10 | 1.1 | -11 | 1.1 | 1
Cc1onc(-c2ccccc2Cl)c1C(=O)N1CCN=C1SCc1cccnc1 | 12 | 97* | 0 | 94* | 0.1 | -13
O=C(Nc1cccc(F)c1)c1ccc(S(=O)(=O)NCC2CCCO2)cc1 (centres undefined) | nt | 35 | 0.7 | 56* | 0.4 | nt
COc1ccc2c(C)cc(SCc3c(C)noc3C)nc2c1 | 4 | 50* | 0.5 | 57* | 0.4 | 0
O=C(/C=C/c1ccco1)NC(=S)Nc1ccc(Cl)cn1 | -24 | 15 | 0.9 | 26 | 0.7 | 24
CCc1cn(S(=O)(=O)c2ccccc2OC)nc1N | 14 | 50* | 0.5 | -80 | 1.8 | -17
Cc1n[nH]c(=S)n1/N=C/c1ccccc1OCc1ccc(Cl)cc1 | -10 | -22 | 1.2 | 11 | 0.9 | 9
COCCCNC(=O)c1ccc(N(C)S(=O)(=O)c2ccc(OC)cc2)cc1 | -6 | 12 | 0.9 | 70* | 0.3 | 9
c1ccc(CN2CCN(C(c3ccccc3)c3nnnn3Cc3ccccc3)CC2)cc1 (centres undefined) | 13 | nt | nt | nt | nt | -14
O=C(c1cc(-c2ccccc2O)on1)N1CCc2ccccc2C1 | -4 | 14 | 0.9 | -26 | 1.3 | 6
C=CCOc1c(Cl)cc(CNCCC)cc1Cl | -2 | 59* | 0.4 | 24 | 0.8 | 2
COc1ccccc1NC(=O)CCN1CCN(Cc2ccccc2)CC1 | 8 | 24 | 0.8 | 57* | 0.4 | -8
CN(c1cccc(NC(=O)Cc2ccccc2)c1)S(C)(=O)=O | 5 | 31 | 0.7 | 15 | 0.8 | -3
COc1ccc(C2CC(C(F)(F)F)n3ncc(C(=O)NCc4cccnc4)c3N2)cc1OC (centres undefined) | 14 | 20 | 0.8 | 52* | 0.5 | -13
CCOC(=O)c1c(C)[nH]c(C)c1C(=O)Cn1nnc(-c2ccccc2C)n1 | 0 | nt | nt | nt | nt | -2
COc1ccc2c(c1)nc(SCC(=O)C(C)(C)C)n2C | 4 | 50 | 0.5 | -4 | 1 | 0
CCN(C(=O)CSc1ccc2c(c1)OCCO2)C1CCS(=O)(=O)C1 (centres undefined) | 11 | 36 | 0.6 | -6 | 1.1 | -12
CC(=O)N1N=C(c2cccc(Cl)c2)OC1c1ccc(C(C)C)cc1 (centres undefined) | 0 | 83* | 0.2 | 88* | 0.1 | -1
O=C(NC1CCS(=O)(=O)C1)OC1CCCCC1 (centres undefined) | 7 | nt | nt | nt | nt | -4
COCCn1ccc(O)c(Cc2ccccc2)c1=O | 17 | 11 | 0.9 | -4 | 1 | -19
Cn1nnnc1SCC(=O)Nc1ccccc1N1CCOCC1 | 8 | 24 | 0.8 | 9 | 0.9 | -5
Brc1ccc(NC2=Nc3ccccc3CC2)cc1 | -13 | 52* | 0.5 | 28 | 0.7 | 15
O=C1c2ccccc2C(=O)N1OCc1ccc(Cl)cc1 | -1 | 64* | 0.4 | -13 | 1.1 | 4
N#Cc1c(-c2ccc(Cl)cc2)ccn2nc(C3CCCCC3)nc12 | 10 | 26 | 0.7 | 85* | 0.1 | -10
COc1cc(S(=O)(=O)N(C)C)ccc1Br | -11 | 21 | 0.8 | -206 | 3.1* | 9
SMILES | sEH activator | CYP2C19 inhib | CYP2C19 act | CYP2C9 inhib | CYP2C9 activ | sEH inhibitor
COc1ccccc1NC(=O)CN1C(=O)C(C)Oc2ccccc21 (centres undefined) | -4 | 85* | 0.2 | 61* | 0.4 | 3
COc1ccc(C(=O)NC2(C(F)(F)F)C(=O)N(Cc3ccco3)C3=C2C(=O)CC(C)(C)C3)cc1OC (centres undefined) | -6 | 7 | 0.9 | 3 | 1 | 5
CCOC(=O)c1cccc(NC(=O)C(NS(=O)(=O)c2ccc3c(c2)CCN3C(C)=O)C(C)C)c1 (centres undefined) | nt | 19 | 0.8 | 68* | 0.3 | nt
O=C(O)C1CCCCC1C(=O)NC1CCCCC1 (centres undefined) | -4 | -20 | 1.2 | -16 | 1.2 | 2
CCN(CC)C(=O)C1CCN(Cc2ccc(Br)cc2)CC1 | 1 | 25 | 0.8 | 12 | 0.9 | -2
CCOC(=O)Cc1csc(NC(=O)CSc2nncn2C)n1 | -8 | nt | nt | nt | nt | 7
C=C(C)c1cccc(C(C)(C)NC(=O)NCCCn2ccnc2)c1 | nt | 98* | 0 | 96* | 0 | nt

Compound activity (PubChem)
